In this experiment the test system is Saccharomyces cerevisiae. Nature of the experiment: fraction of cells in G1 phase (DNA content, flow cytometry); higher = more cells with unreplicated DNA (G1 delay). Particulars: temperature: 30 C, YPD. The procedure, abridged: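 S. cerevisiae grown in YPD at 30°C was exposed to library drugs. In one setup, overnight sensitized JTY2953 cultures were diluted 1∶200, given a final 20 µg/ml and fixed after 6–7 h, while other runs dosed dividing JTY2953 with fixation 6 h later or BY4741 with fixation 4.33 h later. Cells were ethanol-fixed, stained with SYTOX Green and analysed by flow cytometry at 10,000 events. The G1 fraction is the area of the Dean-Jett-Fox G1 peak divided by the summed G1 and G2/M areas.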
Background: In flow cytometry, cells or beads pass a laser one at a time.

The mark [1] stands for this setting: JTY2953 pdr5 snq2 (sensitized), drug added to: cultures diluted from stationary phase, 6-7 h.
Where [2] appears, read: BY4741 PDR5+ SNQ2+, drug added to: actively dividing cells, 4.33 h.
The mark [3] stands for this setting: JTY2953 pdr5 snq2 (sensitized), drug added to: actively dividing cells, 6 h.

Structures are written as SMILES. Counter-ions that a name gives are not always drawn.

On to `C=CC[N+]1([C@H]2C[C@H]3[C@@H]4CC[C@H]5C[C@H](O)[C@@H](N6CCOCC6)C[C@]5(C)[C@H]4CC[C@]3(C)[C@H]2OC(C)=O)CCCC1` [Rocuronium bromide] (37.7508 µM), for which, under setting [1], the “fraction of cells in G1 phase” value was 0.479.
The same measure, in the same setting: next, `COc1ccc2[nH]c([S+]([O-])Cc3ncc(C)c(OC)c3C)nc2n1` (stereo not given) [Tenatoprazole] (57.7349 µM): 0.486; `CC(C)NCC(O)COc1ccc(CC(N)=O)cc1` (stereo not given) [Atenolol] (75.0911 µM): 0.454; `O=C(O)c1cn(-c2ccc(F)cc2)c2cc(N3CCNCC3)c(F)cc2c1=O` [Sarafloxacin HCl] (51.8977 µM): 0.444.
For `O=C1CN2Cc3c(ccc(Cl)c3Cl)N=C2N1` [Anagrelide] (78.0967 µM), the “fraction of cells in G1 phase” value under setting [1] is 0.469.
As to `CCCNCC(O)COc1ccccc1C(=O)CCc1ccccc1` (stereo not given) [Propafenone] (58.5652 µM), the “fraction of cells in G1 phase” value under setting [1] came to 0.489.
The same measure, in the same setting: next, `CC(CCc1ccc(O)cc1)NCCc1ccc(O)c(O)c1` (stereo not given) [Dobutamine HCl] (66.3594 µM): 0.528.
Regarding `CC(=O)O[C@H]1C(=O)[C@@]2(C)[C@H]([C@H](OC(=O)c3ccccc3)[C@]3(O)C[C@H](OC(=O)[C@H](O)[C@@H](NC(=O)c4ccccc4)c4ccccc4)C(C)=C1C3(C)C)[C@]1(OC(C)=O)CO[C@@H]1C[C@@H]2O` [Taxol] (23.4212 µM), the “fraction of cells in G1 phase” value under setting [1] is 0.481.
Still for that read-out and setting: then `N[C@@H](Cc1ccc(O)c(O)c1)C(=O)O` [Levodopa] (101.424 µM), with 0.487; and `Nc1nc(N)nc(-c2cc(Cl)ccc2Cl)n1` [Irsogladine maleate] (78.0958 µM), with 0.471.
On the same count and under the same terms, then `CN(C)CCCC1(c2ccc(F)cc2)OCc2cc(C#N)ccc21` (stereo not given) [Citalopram] (61.652 µM), with 0.454.
Same read-out and setting: then `CNC1(C)C2CCC(C2)C1(C)C` (stereo not given) [Mecamylamine HCl] (119.548 µM), with 0.486.
As to `NS(=O)(=O)c1cc2c(cc1Cl)NC(C(Cl)Cl)NS2(=O)=O` (stereo not given) [Trichloromethiazide] (52.5406 µM), the “fraction of cells in G1 phase” value under setting [1] was determined as 0.494.
For `CCN(CC)CCNC(=O)c1cc(Cl)c(N)cc1OC` [Metoclopramide HCl] (66.7104 µM), the “fraction of cells in G1 phase” value under setting [1] is 0.493.
With `Cc1ccc(NC(=O)c2ccc(CN3CCN(C)CC3)cc2)cc1Nc1nccc(-c2cccnc2)n1` [Imatinib] (40.5173 µM), the “fraction of cells in G1 phase” value under setting [1] was 0.52.
Still for that read-out and setting: then `Nc1ccn([C@H]2CC[C@@H](CO)O2)c(=O)n1` [2',3' - dideoxycytidine] (94.687 µM), with 0.474; and `CC1(C)S[C@@H]2[C@H](NC(=O)COc3ccccc3)C(=O)N2[C@H]1C(=O)O` [Pencillin v potassium] (57.2429 µM), with 0.461; and `COc1ccnc(C[S+]([O-])c2nc3cc(OC(F)F)ccc3[nH]2)c1OC` (stereo not given) [Pantoprazole] (52.168 µM), with 0.484.
As for `CN/C(=N\c1ccc(C2=NNC(=O)CC2C)cc1)NC#N` (stereo not given) [Siguazodan] (70.3425 µM), the “fraction of cells in G1 phase” value under setting [1] turned out to be 0.493.
Still for that read-out and setting: next, `CCOC(=O)[C@H](CCc1ccccc1)N[C@@H](C)C(=O)N1CCC[C@H]1C(=O)O` [Enalapril] (53.127 µM): 0.511.
The same measure, in the same setting: then `N/C(=N\C(=O)c1nc(Cl)c(N)nc1N)NCc1ccccc1` [Benzamil HCl] (56.1482 µM), with 0.493; and `CCN(CC)CCCC(C)Nc1c2ccc(Cl)cc2nc2ccc(OC)cc12` (stereo not given) [Quinacrine 2HCl dihydrate] (50.004 µM), with 0.529; and `CC(=O)NC[C@H]1CN(c2ccc(N3CCOCC3)c(F)c2)C(=O)O1` [Linezolid] (59.2849 µM), with 0.526.
With `Cc1c(O)cccc1C(=O)N[C@@H](CSc1ccccc1)[C@H](O)CN1C[C@H]2CCCC[C@H]2C[C@H]1C(=O)NC(C)(C)C` [Nelfinavir Mesylate] (30.1249 µM), the “fraction of cells in G1 phase” value under setting [1] amounted to 0.487.
`CCCCn1c(=O)c2c(ncn2CC(C)=O)n(CCCC)c1=O` [Denbufylline] (62.423 µM): the “fraction of cells in G1 phase” value under setting [1] amounted to 0.517.
For the compound `CCCCCOC(=O)Nc1nc(=O)n([C@@H]2O[C@H](C)[C@@H](O)[C@H]2O)cc1F` [Capecitabine] (55.6483 µM), the “fraction of cells in G1 phase” value under setting [1] was found to be 0.442.
Turning to `CN1C(C(=O)Nc2ccccn2)=C(O)c2sccc2S1(=O)=O` [Tenoxicam] (59.2806 µM), the “fraction of cells in G1 phase” value under setting [1] came to 0.469.
In the case of `NC[C@H]1CC[C@H](C(=O)O)CC1` [Tranexamic acid] (127.226 µM), the “fraction of cells in G1 phase” value under setting [1] stood at 0.504.
As for `CCCCN1CCCCC1C(=O)Nc1c(C)cccc1C` (stereo not given) [Bupivacaine HCl] (69.3393 µM), under setting [1], the “fraction of cells in G1 phase” value was 0.447.
Regarding `Cc1scc2c1N(C(=O)CN1CCN(C)CC1)c1ccccc1NC2=O` [Telenzepine 2HCl] (53.9845 µM), the “fraction of cells in G1 phase” value under setting [1] is 0.498.
Same read-out and setting: then `C[C@H]1COc2c(N3CCN(C)CC3)c(F)cc3c(=O)c(C(=O)O)cn1c23` [Levofloxacin HCl] (55.344 µM), with 0.471; and `Cc1ccc(N(CC2=NCCN2)c2cccc(O)c2)cc1` [PhentolamineHCl] (62.9327 µM), with 0.505; and `CN[C@@H]1[C@H](O[C@H]2[C@H](O[C@H]3[C@H](O)[C@@H](O)[C@H](N=C(N)N)[C@@H](O)[C@@H]3N=C(N)N)O[C@@H](C)[C@]2(O)C=O)O[C@@H](CO)[C@H](O)[C@H]1O` [Streptomycin sulfate] (34.3888 µM), with 0.478.
As for `C/N=C(/NC#N)NCCSCc1csc(NC(=N)N)n1` [Tiotidine] (64.0163 µM), the “fraction of cells in G1 phase” value under setting [1] stood at 0.478.
The same measure, in the same setting: then `CCS(=O)(=O)CCn1c([N+](=O)[O-])cnc1C` [Tinidazole] (80.8818 µM), with 0.443; and `CC(=O)O[C@@]12CO[C@@H]1C[C@H](O)[C@@]1(C)C(=O)[C@H](O)C3=C(C)[C@@H](OC(=O)[C@H](O)[C@@H](NC(=O)OC(C)(C)C)c4ccccc4)C[C@@](O)([C@@H](OC(=O)c4ccccc4)[C@H]21)C3(C)C` [Docetaxil] (24.7555 µM), with 0.507.
Still for that read-out and setting: next, `CCC(=O)O[C@]1(C(=O)CCl)[C@@H](C)C[C@H]2[C@@H]3CCC4=CC(=O)C=C[C@]4(C)[C@@]3(F)[C@@H](O)C[C@@]21C` [Clobetasol propionate] (42.8282 µM): 0.526; `Clc1ccc2c(c1)C(N1CCNCC1)=Nc1ccccc1O2` [Amoxapine] (63.737 µM): 0.581; `CCOC(=O)OC(C)OC1=C(C(=O)Nc2ccccn2)N(C)S(=O)(=O)c2ccccc21` (stereo not given) [Ampiroxicam] (44.6957 µM): 0.5.
Still for that read-out and setting: then `CC(=O)Oc1ccccc1C(=O)O` [Acetylsalicylic acid] (111.011 µM), with 0.49.
Regarding `CC1CCc2c(N3CCC(O)CC3)c(F)cc3c(=O)c(C(=O)O)cn1c23` (stereo not given) [Nadifloxacin] (55.4956 µM), the “fraction of cells in G1 phase” value stood at 0.43 under setting [2] and 0.281 under setting [1].
In the case of `CCOC(=O)C1=C(COCCN)NC(C)=C(C(=O)OC)C1c1ccccc1Cl` (stereo not given) [Amlodipine] (48.9134 µM), the “fraction of cells in G1 phase” value turned out to be 0.481 under setting [2], 0.673 under setting [3] and 0.768 under setting [1].
For `CCCCCCCCCCCCCCCCOP(=O)([O-])OCC[N+](C)(C)C` [Miltefosine] (49.0703 µM), the “fraction of cells in G1 phase” value is 0.596 under setting [3] and 0.858 under setting [1].
On to `CC/C(=C(/CC)c1ccc(O)cc1)c1ccc(O)cc1` [Diethylstilbestrol] (74.5271 µM), for which the “fraction of cells in G1 phase” value turned out to be 0.42 under setting [3] and 0.838 under setting [1].
As for `C=C1/C(=C\C=C2/CCC[C@]3(C)[C@@H]([C@H](C)CCCC(C)C)CC[C@@H]23)C[C@@H](O)C[C@@H]1O` [Alfacalcidol] (49.9188 µM), the “fraction of cells in G1 phase” value by setting is: under setting [2], 0.469; under setting [3], 0.651; under setting [1], 0.606.
Take `CCC(C)(C)c1ccc(CC(C)CN2C[C@@H](C)O[C@@H](C)C2)cc1` (stereo not given in full) [Amorolfine] (62.9883 µM): the “fraction of cells in G1 phase” value is, setting by setting: under setting [3], 0.367; under setting [1], 0.841.
As for `COc1ccc(-c2cc(=S)ss2)cc1` [Anethole-trithione (anetholtrithion)] (83.2062 µM), the “fraction of cells in G1 phase” value runs as follows: under setting [3], 0.486; under setting [1], 0.735.
With `Clc1ccc(CO/N=C(\Cn2ccnc2)c2ccc(Cl)cc2Cl)c(Cl)c1` [Oxiconazole nitrate] (46.6053 µM), the “fraction of cells in G1 phase” value reads like this: under setting [3], 0.397; under setting [1], 0.853.
For `CN1CCN(C2=Nc3cc(Cl)ccc3Nc3ccccc32)CC1` [Clozapine] (61.1935 µM), the “fraction of cells in G1 phase” value reads like this: under setting [2], 0.437; under setting [1], 0.319.
On to `CN1CCN(CCCN2c3ccccc3Sc3ccc(C(F)(F)F)cc32)CC1` [Trifluoperazine 2HCl] (41.632 µM), for which the “fraction of cells in G1 phase” value stood at 0.295 under setting [3] and 0.873 under setting [1].
Consider `C#C[C@]1(O)CC[C@H]2[C@@H]3CCC4=Cc5oncc5C[C@]4(C)[C@H]3CC[C@@]21C` [Danazol] (59.2652 µM), for which the “fraction of cells in G1 phase” value under setting [3] is 0.457 and the “fraction of cells in G1 phase” value under setting [1] was determined as 0.88.
As to `Clc1ccc(C(Cn2ccnc2)OCc2ccsc2Cl)c(Cl)c1` (stereo not given) [Tioconazole] (51.5839 µM), the “fraction of cells in G1 phase” value stood at 0.427 under setting [3] and 0.863 under setting [1].
On the same counts, the results for `C=C1/C(=C\C=C2/CCC[C@]3(C)[C@@H]([C@H](C)/C=C/[C@@H](O)C4CC4)CC[C@@H]23)C[C@@H](O)C[C@@H]1O` [Calcipotriene] (48.471 µM) are 0.375 and 0.634.
As for `CO[C@@]12[C@H](COC(N)=O)C3=C(C(=O)C(C)=C(N)C3=O)N1C[C@@H]1N[C@@H]12` [Mitomycin c] (59.8203 µM), the “fraction of cells in G1 phase” value by setting is: under setting [2], 0.399; under setting [1], 0.273.
With `CCC(C)n1ncn(-c2ccc(N3CCN(c4ccc(OCC5COC(Cn6cncn6)(c6ccc(Cl)cc6Cl)O5)cc4)CC3)cc2)c1=O` (stereo not given) [Itraconazole] (28.3427 µM), the “fraction of cells in G1 phase” value is, setting by setting: under setting [2], 0.493; under setting [3], 0.751; under setting [1], 0.667.
Consider `C[C@@H]1CN(c2c(F)c(N)c3c(=O)c(C(=O)O)cn(C4CC4)c3c2F)C[C@H](C)N1` [Sparfloxacin] (50.9672 µM), for which the “fraction of cells in G1 phase” value under setting [2] was determined as 0.46 and the “fraction of cells in G1 phase” value under setting [1] is 0.366.
Regarding `CSc1ccc2c(c1)N(CCC1CCCCN1C)c1ccccc1S2` (stereo not given) [Thioridazine HCl] (53.969 µM), the “fraction of cells in G1 phase” value runs as follows: under setting [3], 0.469; under setting [1], 0.729.
`CC(=O)N1CCN(c2ccc(OCC3COC(Cn4ccnc4)(c4ccc(Cl)cc4Cl)O3)cc2)CC1` (stereo not given) [Ketoconazole] (37.6334 µM): the “fraction of cells in G1 phase” value runs as follows: under setting [2], 0.507; under setting [3], 0.84; under setting [1], 0.747.
For `COC1=C(OC)C(=O)C(CCCCCCCCCCO)=C(C)C1=O` [Idebenone] (59.0933 µM), the “fraction of cells in G1 phase” value runs as follows: under setting [3], 0.472; under setting [1], 0.693.
Turning to `CC[C@H](C)C(=O)O[C@H]1C[C@@H](C)C=C2C=C[C@H](C)[C@H](CC[C@@H]3C[C@@H](O)CC(=O)O3)[C@H]21` [Lovastatin] (49.4375 µM), the “fraction of cells in G1 phase” value is, setting by setting: under setting [2], 0.402; under setting [3], 0.698; under setting [1], 0.747.
